Results filed as inconclusive are left out. Calls of active or inactive are those of the source. The call rests on the fitted dose curve; in most records, active means well fitted curve in the direction sought with a large enough effect in the repeat runs; inconclusive means weak or mixed curves; inactive means no such curve, though single readings can be large; an effect the other way counts as inactive or inconclusive.
How the values were obtained:
[1] = qHTS RealTime-Glo MT Cell Viability Assay in HEK293 cells - 16 hour (AID 1224872); further: top concentration of the series differs between compounds; nearly all actives have a fitted effect of over 50% in size
How it was run: (§1)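 Homogeneous bioluminescent viability format in HEK293 cells (600 cells/well). Following 5 h at 37 C/5% CO2, 23 nL compound was pintooled; the signal was measured repeatedly during 40 h incubation.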

[2] = qHTS RealTime-Glo MT Cell Viability Assay in HepG2 cells - 8 hour (AID 1224873); further: nearly all actives have a fitted effect of over 55% in size
How it was run: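 HepG2 cells (600/well) mixed with RealTime-Glo MT reagent, settled 5 h at 37 C/5% CO2 before compound addition. Nonlytic NanoLuc luminescence from viable-cell prosubstrate reduction read repeatedly during 40 h treatment at 37 C.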

[3] = qHTS RealTime-Glo MT Cell Viability Assay in HEK293 cells - 40 hour (AID 1224874); settings: RealTime-Glo luminescence; max response: active compounds read low; further: nearly all actives have a fitted effect of over 50% in size
How it was run: (§2)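 600 cells/well were plated with the nonlytic NanoLuc/prosubstrate reagent, pre-incubated 5 h, then given 23 nL of compound in DMSO. Incubation at 37 C for 40 h, with luminescence from viable-cell-reduced substrate read repeatedly from 0 h.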

[4] = A CellTox Green Cytotoxicity Assay to monitor cytotoxicity in HEK293 cells - 24 hour (AID 1224875); further: series mostly up to about 77 µM; nearly all actives have a fitted effect of over 45% in size
How it was run: (§3)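 HEK293 cells, 600/well, were preincubated 5 hours and then exposed to compounds at 37 C for up to 40 hours. A cell-impermeant cyanine dye staining dead-cell DNA was read by fluorescence at 0, 8, 16, 24, 32 and 40 h time points.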

[5] = A CellTox Green Cytotoxicity Assay to monitor cytotoxicity in HepG2 cells - 16 hour (AID 1224876); further: nearly all actives have a fitted effect of over 45% in size
How it was run: (§4)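 HepG2 cells, 600/well, preincubated 5 h with CellTox Green dye, then exposed to Tox21 compounds in DMSO at 37 C for up to 40 h. Dead-cell DNA fluorescence read at the indicated time point.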

[6] = qHTS RealTime-Glo MT Cell Viability Assay in HepG2 cells - 32 hour (AID 1224877); further: nearly all actives have a fitted effect of over 55% in size
How it was run: (§5)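 Cell number in HepG2 cultures estimated from NanoLuc luminescence generated by metabolic reduction of a prosubstrate by living cells. The homogeneous, nonlytic format allowed repeated reads at 0, 8, 16, 24, 32 and 40 h of compound exposure.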

[7] = A CellTox Green Cytotoxicity Assay to monitor cytotoxicity in HepG2 cells - 24 hour (AID 1224878); further: nearly all actives have a fitted effect of over 45% in size
How it was run: as §4

[8] = A CellTox Green Cytotoxicity Assay to monitor cytotoxicity in HepG2 cells - 40 hour (AID 1224879); further: nearly all actives have a fitted effect of over 40% in size
How it was run: as §4

[9] = qHTS RealTime-Glo MT Cell Viability Assay in HEK293 cells - 0 hour (AID 1224880); further: top concentration of the series differs between compounds; nearly all actives have a fitted effect of over 45% in size
How it was run: as §2

[10] = A CellTox Green Cytotoxicity Assay to monitor cytotoxicity in HEK293 cells - 32 hour (AID 1224881); further: nearly all actives have a fitted effect of over 40% in size
How it was run: as §3

[11] = A CellTox Green Cytotoxicity Assay to monitor cytotoxicity in HepG2 cells - 0 hour (AID 1224882); further: nearly all actives have a fitted effect of over 35% in size
How it was run: as §4

[12] = A CellTox Green Cytotoxicity Assay to monitor cytotoxicity in HepG2 cells - 32 hour (AID 1224883); further: nearly all actives have a fitted effect of over 50% in size
How it was run: as §4

[13] = qHTS RealTime-Glo MT Cell Viability Assay in HepG2 cells - 16 hour (AID 1224885); further: nearly all actives have a fitted effect of over 50% in size
How it was run: as §5

[14] = qHTS RealTime-Glo MT Cell Viability Assay in HEK293 cells - 24 hour (AID 1224886)
How it was run: as §1

[15] = qHTS RealTime-Glo MT Cell Viability Assay in HEK293 cells - 8 hour (AID 1224887)
How it was run: as §2

[16] = A CellTox Green Cytotoxicity Assay to monitor cytotoxicity in HEK293 cells - 16 hour (AID 1224888); further: nearly all actives have a fitted effect of over 35% in size
How it was run: as §3

[17] = qHTS RealTime-Glo MT Cell Viability Assay in HepG2 cells - 0 hour (AID 1224889); further: nearly all actives have a fitted effect of over 50% in size
How it was run: as §5

[18] = A CellTox Green Cytotoxicity Assay to monitor cytotoxicity in HepG2 cells - 8 hour (AID 1224890); further: nearly all actives have a fitted effect of over 45% in size
How it was run: as §4

[19] = qHTS assay to identify small molecule antagonists of the estrogen receptor alpha (ER-alpha) signaling pathway using the BG1 cell line in the presence of 0.1 nM 17-beta-estradiol - cell viability counter screen (AID 1259241); further: nearly all actives have a fitted effect of over 40% in size
How it was run: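 VM7Luc4E2, 4,000 cells/well, phenol red-free medium + 10% charcoal-stripped FBS; 24 hr plating; cpd + 0.1 nM E2 final, 22 hr 37C/5% CO2; CellTiter-Fluor 30 min, fluorescence.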

[20] = A CellTox Green Cytotoxicity Assay to monitor cytotoxicity in HEK293 cells - 8 hour (AID 1224884); further: nearly all actives have a fitted effect of over 35% in size
How it was run: as §3
On the % scale 0 is the no-effect control and ±100 the full control effect.

CCNC(=O)C1CC(C)CCC1C(C)C (centres undefined)
inactive: Potency [1] | outcome [2] | max response [3] 2.62% | outcome [4] | outcome [5] | outcome [6] | outcome [7] | Potency [8] | Potency [9] | Potency [10] | outcome [11] | Potency [12] | outcome [13] | Potency [14] | Potency [15] | outcome [16] | Potency [17] | outcome [18] | Potency [19]

CCCOC(OCCC)OCCC
inactive: Potency [1] | outcome [2] | max response [3] 6.14% | outcome [4] | outcome [5] | outcome [6] | outcome [7] | Potency [8] | Potency [9] | Potency [10] | Potency [12] | Potency [20] | Potency [14] | Potency [15] | outcome [16] | Potency [17] | outcome [18] | Potency [19]

O=P(O)(O)OP(=O)(O)O
inactive: Potency [1] | outcome [2] | max response [3] 2.82% | outcome [4] | outcome [5] | outcome [6] | outcome [7] | Potency [8] | Potency [9] | Potency [10] | outcome [11] | Potency [12] | outcome [13] | Potency [14] | Potency [15] | outcome [16] | Potency [17] | outcome [18] | Potency [19]

O=C1O[C@@H]2[C@@H](O)[C@H](O)O[C@@H]2[C@H]1O
inactive: Potency [1] | outcome [2] | max response [3] -0.399% | outcome [4] | outcome [5] | outcome [6] | outcome [7] | Potency [8] | Potency [10] | outcome [11] | Potency [12] | outcome [13] | Potency [14] | Potency [15] | outcome [16] | outcome [18] | Potency [19]

CC(C)N(c1ccccc1)C(C)C
inactive: Potency [1] | outcome [2] | max response [3] 4.56% | outcome [4] | outcome [5] | outcome [6] | outcome [7] | Potency [8] | Potency [10] | outcome [11] | Potency [12] | Potency [20] | outcome [13] | Potency [14] | Potency [15] | outcome [16] | Potency [17] | outcome [18] | Potency [19]

CC(CN)CC(C)(C)CCN (centres undefined)
inactive: Potency [1] | outcome [2] | max response [3] 6.3% | outcome [4] | outcome [5] | outcome [6] | outcome [7] | Potency [8] | Potency [9] | Potency [10] | Potency [12] | Potency [20] | outcome [13] | Potency [14] | Potency [15] | outcome [16] | Potency [17] | outcome [18] | Potency [19]

O=C(CCN1CCN(CCO)CC1)N1c2ccccc2Sc2ccc(C(F)(F)F)cc21
inactive: Potency [1] | outcome [2] | max response [3] -11.6% | outcome [4] | outcome [6] | Potency [8] | Potency [9] | Potency [10] | outcome [11] | Potency [12] | Potency [20] | outcome [13] | Potency [14] | Potency [15] | outcome [16] | Potency [17] | outcome [18] | Potency [19]

O=C(O)C(=O)Cc1ccccc1
inactive: Potency [1] | outcome [2] | max response [3] 14.4% | outcome [5] | outcome [6] | outcome [7] | Potency [8] | Potency [9] | Potency [10] | outcome [11] | Potency [12] | Potency [20] | outcome [13] | Potency [14] | Potency [15] | outcome [16] | Potency [17] | outcome [18] | Potency [19]

CC(C)=CCOC(=O)c1ccccc1
inactive: Potency [1] | outcome [2] | max response [3] -0.369% | outcome [4] | outcome [6] | Potency [10] | outcome [11] | Potency [20] | outcome [13] | Potency [14] | Potency [15] | outcome [16] | Potency [17] | outcome [18] | Potency [19]

CNS(=O)(=O)CCc1ccc2[nH]cc(C3CCN(C)CC3)c2c1
inactive: Potency [1] | outcome [2] | max response [3] -4.37% | outcome [4] | outcome [6] | Potency [8] | Potency [9] | Potency [10] | outcome [11] | Potency [12] | outcome [13] | Potency [14] | Potency [15] | outcome [16] | outcome [18] | Potency [19]

CC(=O)c1sc(C)nc1C
inactive: Potency [1] | outcome [2] | max response [3] -23.3% | outcome [4] | outcome [6] | outcome [7] | Potency [8] | Potency [9] | Potency [10] | outcome [11] | Potency [12] | Potency [20] | outcome [13] | Potency [14] | Potency [15] | outcome [16] | Potency [19]

Brc1ccc(-c2ccccc2)cc1
inactive: Potency [1] | outcome [2] | max response [3] 1.08% | outcome [4] | outcome [6] | Potency [8] | Potency [9] | Potency [10] | outcome [11] | Potency [12] | Potency [20] | outcome [13] | Potency [14] | Potency [15] | outcome [16] | Potency [17] | outcome [18] | Potency [19]

C=CCCCCCCCCCCCC
inactive: Potency [1] | outcome [2] | max response [3] -0.0097% | outcome [4] | outcome [6] | outcome [7] | Potency [8] | Potency [9] | Potency [10] | outcome [11] | Potency [12] | Potency [20] | Potency [14] | Potency [15] | outcome [16] | Potency [17] | outcome [18] | Potency [19]

CCCCCCOC(=O)CC
inactive: Potency [1] | outcome [2] | max response [3] 2.45% | outcome [4] | outcome [6] | outcome [7] | Potency [8] | Potency [9] | Potency [10] | outcome [11] | Potency [12] | Potency [20] | outcome [13] | Potency [14] | Potency [15] | outcome [16] | Potency [17] | outcome [18] | Potency [19]

CC(=O)CCCCn1c(=O)c2c(ncn2C)n(C)c1=O
inactive: Potency [1] | outcome [2] | max response [3] -0.881% | outcome [4] | outcome [5] | outcome [6] | Potency [8] | Potency [9] | Potency [10] | Potency [12] | Potency [20] | outcome [13] | Potency [14] | Potency [15] | outcome [16] | Potency [17] | outcome [18] | Potency [19]
